# Experimental data from the supplement of paper PMC4466236.
# Whole data set: some 33,000 sequences, median “E-score (dimensionless, -0.5 to 0.5)” near -0.058, cut for the highest 2% near 0.35. What follows is part of a selection rich in the highest values, with near analogues and random picks from the rest.
# System: MvaT
# Experiment: PBM 8-mer E-score (mean of HK and ME arrays) (E-score (dimensionless, -0.5 to 0.5)); higher = stronger relative binding preference
# Method: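 Protein binding microarray: GST-tagged full-length MvaT (P. aeruginosa PAO1) bound to two universal double-stranded 60-mer arrays (ME and HK), each with a constant 25-mer primer and a variable 35-mer region covering all 8-mers. The 8-mer E-score (rank-based, range -0.5 to 0.5, >0.45 = specific binding) is the mean of the two arrays.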
row,Sequence,PBM 8-mer E-score
1,AAACAATG,0.201
2,GTCTTATA,0.325
3,AATATGAC,0.183
4,ATTATCAC,0.24
5,AGTTAACA,0.348
6,AAGTGCGT,-0.0188
7,AACGGGCA,-0.142
8,ACATTTCA,0.153
9,GTAGTTTA,0.297
10,TATATGAA,0.382
11,AGACTAGA,0.16
12,AATAAGTC,0.298
13,GCCTAGCC,-0.187
14,AAATAATA,0.428
15,CCTTTATA,0.193
16,ATTATACG,0.274
17,TACGAGCA,-0.0785
18,GCATCCCC,-0.212
19,ACGGACGA,-0.238
20,AAATATCC,0.253
21,TACATAAA,0.307
22,GCTTAACA,0.0832
23,AACTATAG,0.236
24,CTGGCATC,-0.181
25,CTATGCAG,-0.146

row,Sequence,PBM 8-mer E-score
1,ACTTATGG,0.206
2,ACTAAAAT,0.39
3,CTCATTAA,0.196
4,ATTAAGAG,0.297
5,AGCGCAAA,0.162
6,GTGGCCAA,-0.191
7,GATTATCC,0.209
8,CGATATTA,0.331
9,GAAACAAA,0.271
10,TAACAATA,0.394
11,ACATTAAG,0.265
12,CTTGCCCA,-0.191
13,ATTATTGG,0.293
14,ATATATCC,0.38
15,AAATATCG,0.295
16,CTGAATTA,0.266
17,CCATATTA,0.353
18,AATTACAG,0.268
19,CATCCTTA,0.0793
20,ATCATCGG,-0.0977
21,ATATTTAG,0.342
22,AATACATA,0.324
23,ATATAGAA,0.366
24,CTATATGC,0.227
25,ACTTAGAG,0.106

row,Sequence,PBM 8-mer E-score
1,GGTATGAC,-0.144
2,ATCTTCAA,0.0478
3,CCTATCTC,0.0122
4,AAAGTTGT,0.264
5,GAATAAAC,0.192
6,ATTATAGC,0.282
7,GGACCAAA,-0.139
8,CACAACGA,0.0491
9,GCATACCC,0.0205
10,TATTTCCA,0.312
11,AAATGCCT,-0.0883
12,AATAATGG,0.372
13,GTAATACA,0.295
14,CCTGCTCG,-0.298
15,GTATATAA,0.401
16,GTAATGAA,0.00633
17,TAGTGAGA,0.0304
18,GCGTGGAC,-0.192
19,CTAATCAA,0.102
20,TTGTTAAA,0.346
21,AATTATGG,0.285
22,AGTTAAAG,0.209
23,TATAAACA,0.373
24,AGTGCTAC,-0.0841
25,AATCTTGT,0.0955

row,Sequence,PBM 8-mer E-score
1,ATCGAATC,-0.0636
2,CGCCTAAG,-0.113
3,CATATAAC,0.415
4,AATTTAAA,0.443
5,AAATTATA,0.45
6,ATAACTTA,0.429
7,ATCTAATA,0.321
8,AGTATTTG,0.308
9,TATTACAA,0.351
10,ACAACAAT,0.372
11,AAAGTTTA,0.353
12,TAGAAAAA,0.0922
13,AAAATAGT,0.228
14,CGGTCCGA,-0.24
15,CATAGGGA,-0.132
16,GCTATATA,0.402
17,ACTTATTA,0.416
18,GCAAAATA,0.198
19,ACAGGCCG,-0.147
20,ATATTAGC,0.352
21,CGTATAAC,0.113
22,CTATAGTC,-0.0729
23,GTATTAAA,0.313
24,AGTATAAC,0.36
25,AATATTCG,0.326

row,Sequence,PBM 8-mer E-score
1,CCACCCTA,0.0237
2,AAAGTTCA,0.322
3,ATGACTCA,-0.062
4,GATATAGA,0.206
5,AAATACTA,0.383
6,CACTTTCA,0.136
7,AAAATTTG,0.221
8,AATTATGA,0.317
9,GTTTTTCA,0.0388
10,GAGATAAC,0.0136
11,ATGTATAC,0.332
12,CTCTATTC,-0.0516
13,CGAAATGC,-0.0574
14,TAAATTAA,0.437
15,ACAGATGA,-0.0583
16,CCTTAAAA,0.0816
17,CGAGGTAC,-0.301
18,ACATATTC,0.281
19,GAGATTTA,0.0378
20,GAGAATTA,0.23
21,ACTGGAAT,0.118
22,GATAATGC,0.151
23,AGATTATA,0.39
24,GTTAAAGA,0.11
25,AATTGCTG,0.0923

row,Sequence,PBM 8-mer E-score
1,ATATAGCG,0.333
2,ATAAGTAG,0.341
3,GAAAATAA,0.349
4,CAGATATA,0.237
5,AGTGATCG,-0.118
6,AGTTATCA,0.242
7,ATTATGTA,0.377
8,CTAACTGA,0.0161
9,ATAAATAG,0.358
10,CTATAGAG,-0.125
11,CGTAAATA,0.236
12,ATTTAGAA,0.321
13,CCTTATTA,0.292
14,ACTGAAAG,-0.0474
15,AAAAATAC,0.158
16,ACATATCG,0.243
17,CAGCACAA,-0.0547
18,ACTTTAAC,0.326
19,CAATTCAC,0.0398
20,CTTATTTC,0.291
21,GCTCTTGA,-0.154
22,AGTTCAGG,0.0672
23,CTCATAAG,-0.122
24,CAGGCTCG,-0.325
25,GAGCTGGC,-0.277

row,Sequence,PBM 8-mer E-score
1,TCGAATCA,-0.0287
2,AAGTTTAC,0.157
3,TGCTCACA,-0.0823
4,AGTTATGC,0.246
5,AATTACTA,0.323
6,CCTACAGC,-0.247
7,CACTTAGC,-0.0629
8,GATTTTTA,0.133
9,CAAGCAGG,-0.0598
10,ATCTACTG,0.0718
11,ACAACTTG,0.237
12,ACTCCTGA,-0.0172
13,ACTAGTTA,0.345
14,AGATACTA,0.143
15,ATTTTAAG,0.225
16,GCGATATA,0.361
17,AGGTGGGC,-0.177
18,CCAATATA,0.367
19,TAGGGTAA,0.133
20,AGAAAGGC,-0.118
21,CTGAAAAG,-0.0791
22,AAATACTG,0.244
23,CTAATAAG,0.213
24,AAACAAGA,0.166
25,AAAAAATA,0.331

row,Sequence,PBM 8-mer E-score
1,GAGTTAAA,0.25
2,TCCCGGAA,-0.126
3,CAATTAAA,0.305
4,CATTATAA,0.389
5,GTGTGGTA,0.118
6,CACCAGCC,-0.0802
7,AAAACAAC,0.282
8,CGAAATTC,0.192
9,AAATATGT,0.348
10,CAAATATC,0.233
11,CGAAATAA,0.374
12,GCGCGTAC,-0.156
13,CCAGATAA,0.165
14,GCGTATAA,0.201
15,ACTTATAC,0.326
16,AAATGTAG,0.0975
17,ATAAAATA,0.427
18,CTCTCATA,0.00755
19,CGCGTGAG,-0.167
20,ATAAGTGC,0.178
21,CAACTCCA,-0.0538
22,ATTGGATG,0.131
23,TATGGACA,0.0866
24,GATAGTTA,0.311
25,AATATGTG,0.368

row,Sequence,PBM 8-mer E-score
1,CAATACTA,0.172
2,ATGATAAC,0.178
3,ATTATTCG,0.378
4,AAAGCCTA,0.125
5,AAAATATG,0.251
6,ATCAGGCA,-0.0666
7,ACGCACTC,-0.0389
8,AAAATAAT,0.422
9,TAATATTA,0.474
10,CAGTTATC,0.131
11,AATACATG,0.224
12,CTTTTTAA,0.213
13,AGGTGCAT,-0.0802
14,ATCGGCGC,-0.104
15,ATAGAGAG,0.188
16,AGTATATC,0.259
17,AAATATTT,0.463
18,CCTTACCG,-0.129
19,CGATTTAA,0.238
